Compound activity deposited in PubChem by Sanford-Burnham Center for Chemical Genomics.
Peg3 promoter: Peg3 promoter-driven luciferase inhibitors, primary screen, cell-based, HeLa, luciferase luminescence. inhibition, % at 20 µM. HeLa PEG-Prom luciferase reporter, overnight. 1.7% of 360,000 active. AID 588405, 2011;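 active = inhibition of at least 50% at 20 µM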
TROY NFkB inh: inhibitors of TROY-driven NF-kB signaling, primary screen, Q293 LMP1-TROYcd cells, NF-kB luciferase, uHTS; inhibition, % at 10 µM; Q293 LMP1-TROYcd NF-kB luciferase reporter, 4 h; 0.98% of 360,000 active;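 active = compounds whose plate-normalised and pattern-corrected inhibition of the luciferase reporter signal at the single screening dose is 50% or more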
CF NFkB block: inhibitors of PAF-induced NF-kB signaling, primary screen, cell-based, GFP fluorescence, uHTS. KKLEB NF-kB-GFP reporter, GFP fluorescence overnight. inhibition, % at 5 µM. 0.86% of 360,000 active. AID 588850, 2011;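 active = at least 50% inhibition at 5 µM, scaled per plate between neutral and stimulator controls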;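 also: PAF is a Pseudomonas aeruginosa culture filtrate used as stimulus; plate controls were PAF-stimulated DMSO wells for no effect and unstimulated DMSO wells for full effect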
TWEAK Fn14 block: inhibitors of TWEAK-Fn14 signaling, primary screen, luciferase reporter cells, uHTS; TWEAK-stimulated Fn14 reporter cells, luciferase luminescence, 8 h; inhibition, % at 10 µM; 2% of 360,000 active; in the data active = inhibition above about 50%
KKLEB cytotox: cytotoxicity in KKLEB CF airway cells, primary screen, cytotoxicity control for CF NF-kB inhibitor project, cell-based, uHTS, fluorescence assay plates. AID 602141, 2011. KKLEB CF airway cells viability, ATPlite luminescence, overnight; stronger effect = lower value; cells stimulated with P. aeruginosa culture filtrate. activity change (cytotoxicity), % at 5 µM. 0.36% of 360,000 active;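 active = corrected activity change at or below -50% at 5 µM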
HIF-2a block: HIF-2a reporter inhibitors, primary screen, luminescence, 786-0 RCC cells. 786-0 RCC cells HIF-2a reporter, luciferase luminescence, overnight. inhibition, % at 18.8 µM. 0.72% of 360,000 active. AID 624352, 2012;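 active = inhibition of the luminescence signal of 40% or more relative to plate controls, in a single-dose primary screen at 18.75 µM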
An asterisk follows results filed as active; ! = not active in a repeat. The list is not random: actives were taken first. Their share in the collection is about 4%.

Results for CC12CCC(=O)C=C1CCC1C2C(O)CC2(C)C(c3csc(N)n3)CCC12 (stereo not given) ?
Peg3 promoter: 2.9; TROY NFkB inh: 29.4; CF NFkB block: 7.3; TWEAK Fn14 block: 12.5; KKLEB cytotox: -8.3; HIF-2a block: 1.6

How did COc1cc(-c2coc3c(C(=O)NCc4ccc(OC)c(OC)c4)cccc23)ccc1O do in these assays?
Peg3 promoter: 51.2*; TROY NFkB inh: 66.5*; CF NFkB block: 4.4; TWEAK Fn14 block: 95.3*; KKLEB cytotox: -32.0; HIF-2a block: -159.5

How did O=C(N=Nc1c(O)[nH]c2ccc(Cl)cc12)c1cc(-c2cccs2)nc2ccccc12 do in these assays?
Peg3 promoter: 70.4*; TROY NFkB inh: 6.8; CF NFkB block: -4.6; TWEAK Fn14 block: -49.7; KKLEB cytotox: 4.3; HIF-2a block: -18.1

How did CC1=C/C(=N\OS(=O)(=O)c2ccccc2)C(C(C)C)=CC1=O do in these assays?
Peg3 promoter: 95.7*; TROY NFkB inh: 14.5; CF NFkB block: 4.4; TWEAK Fn14 block: 49.1; KKLEB cytotox: 9.8; HIF-2a block: 29.5

Results for Fc1ccc(-[n+]2nc(Nc3ccccc3)sc2-c2c(Cl)cccc2Cl)cc1 ?
Peg3 promoter: 58.7*; TROY NFkB inh: 39.5; CF NFkB block: 32.4; TWEAK Fn14 block: 23.6; KKLEB cytotox: -2.0; HIF-2a block: -3.4

How did COc1cc(/C=C2/SC(=O)NC2=O)ccc1OCc1ccccc1 do in these assays?
Peg3 promoter: -64.3; TROY NFkB inh: -66.8; CF NFkB block: -11.5; TWEAK Fn14 block: -20.6; KKLEB cytotox: 4.8; HIF-2a block: -110.9

How did C/C(=N\NC1=NCCN1)c1ccc(Cl)cc1 do in these assays?
Peg3 promoter: 21.6; TROY NFkB inh: -0.3; CF NFkB block: 1.7; TWEAK Fn14 block: 0.6; KKLEB cytotox: 3.0; HIF-2a block: 20.5

What do the screens show for `CC(=O)N1CCCC(C(=O)c2ccc(Oc3ccccc3)cc2)C1` (stereo not given)?
Peg3 promoter: -58.4; TROY NFkB inh: -3.8; CF NFkB block: 1.1; TWEAK Fn14 block: -4.8; KKLEB cytotox: 27.2; HIF-2a block: -43.9

How did c1ccc(CNc2nc(N3CCN(Cc4ccccc4)CC3)nc3ccccc23)cc1 do in these assays?
Peg3 promoter: 64.7*; TROY NFkB inh: 39.2; CF NFkB block: 23.1; TWEAK Fn14 block: -36.8; KKLEB cytotox: -24.6; HIF-2a block: 12.5

Results for CSc1ccc(/C=N/NC(=O)c2sccc2C)cc1 ?
Peg3 promoter: -180.9; TROY NFkB inh: -40.9; CF NFkB block: -5.3; TWEAK Fn14 block: 55.0*; KKLEB cytotox: -3.2; HIF-2a block: -137.8

How did COc1cccc(C(=O)CSc2nccn2C)c1 do in these assays?
Peg3 promoter: -166.8; TROY NFkB inh: -18.4; CF NFkB block: 0.7; TWEAK Fn14 block: 86.5*; KKLEB cytotox: -7.2; HIF-2a block: -168.2

Results for COc1ccc(NS(=O)(=O)c2ccc(O)c(C(=O)OCC(=O)NC(C)C3CC4CCC3C4)c2)cc1 (stereo not given) ?
Peg3 promoter: 0.5; TROY NFkB inh: -23.0; CF NFkB block: -21.6; TWEAK Fn14 block: 13.2; KKLEB cytotox: 20.2; HIF-2a block: 23.2

How did CCN([C@H](CO)CC(C)C)S(=O)(=O)c1ccccc1 do in these assays?
Peg3 promoter: -12.0; TROY NFkB inh: 5.5; CF NFkB block: 23.5; TWEAK Fn14 block: 5.9; KKLEB cytotox: -3.8; HIF-2a block: -4.4

How did O=C(c1cnc(N2CCN(c3ccccn3)CC2)c2ccccc12)N1CCN(c2cccc(Cl)c2)CC1 do in these assays?
Peg3 promoter: 46.2; TROY NFkB inh: 46.2; CF NFkB block: 35.8; TWEAK Fn14 block: 91.4*; KKLEB cytotox: -16.9; HIF-2a block: 5.4

How did Cc1cc(C(=O)COC(=O)c2ccc(O)cc2O)c(C)n1-c1ccccc1 do in these assays?
Peg3 promoter: -149.2; TROY NFkB inh: 82.8*; CF NFkB block: 14.3; TWEAK Fn14 block: 76.8*; KKLEB cytotox: 21.3; HIF-2a block: -151.5

Results for CCOC(=O)c1c(CN2CCCCC2C)oc2ccc(OC)cc12 (stereo not given) ?
Peg3 promoter: 1.9; TROY NFkB inh: -4.7; CF NFkB block: 2.3; TWEAK Fn14 block: -7.1; KKLEB cytotox: 7.8; HIF-2a block: 1.6

What do the screens show for `COc1cccc(/C=C2/Sc3ccc(C(=O)NCCN4CCCCCC4)cc3NC2=O)c1`?
Peg3 promoter: 100.3*; TROY NFkB inh: 2.3; CF NFkB block: 5.7; TWEAK Fn14 block: -18.3; KKLEB cytotox: -7.0; HIF-2a block: 14.7

What do the screens show for `C[C@H](CO)N1C[C@H](C)[C@@H](CN(C)S(=O)(=O)c2ccccc2)Oc2c(cccc2N(C)C)C1=O`?
Peg3 promoter: 8.7; TROY NFkB inh: -17.4; CF NFkB block: 14.5; TWEAK Fn14 block: 14.5; KKLEB cytotox: 7.0; HIF-2a block: 14.4

Results for NS(=O)(=O)c1cnccc1Nc1cccc(F)c1 ?
Peg3 promoter: 11.2; TROY NFkB inh: -8.9; CF NFkB block: -5.4; TWEAK Fn14 block: 2.9; KKLEB cytotox: 1.1; HIF-2a block: 16.8

What do the screens show for `O=C(/C=C/c1ccc(O)cc1)c1ccc(NC2=C(N3CCCCC3)C(=O)c3ccccc3C2=O)cc1`?
Peg3 promoter: -46.0; TROY NFkB inh: 4.6; CF NFkB block: 54.8*; TWEAK Fn14 block: 53.4*; KKLEB cytotox: -15.1; HIF-2a block: -62.2

How did CC1=NN(c2nc(-c3ccccc3)cs2)C(=O)C1 do in these assays?
Peg3 promoter: 2.5; TROY NFkB inh: 54.6*; CF NFkB block: -14.7; TWEAK Fn14 block: 66.1*; KKLEB cytotox: 6.4; HIF-2a block: 29.9

How did Cc1cc(C)c(S(=O)(=O)c2ccccc2C)c(N(C)C)n1 do in these assays?
Peg3 promoter: -9.1; TROY NFkB inh: -51.2; CF NFkB block: -10.3; TWEAK Fn14 block: 2.2; KKLEB cytotox: 10.8; HIF-2a block: -2.0

Results for OCCN1CCN(CCCN2c3ccccc3Sc3ccc(Cl)cc32)CC1 ?
Peg3 promoter: 10.3; TROY NFkB inh: 1.0; CF NFkB block: 1.3; TWEAK Fn14 block: -11.0; KKLEB cytotox: -16.9; HIF-2a block: -2.6

Results for COc1ccc(C(C(=O)NC2CCCCC2)N(C(=O)CCl)c2cccc(Cl)c2)cc1 (stereo not given) ?
Peg3 promoter: 102.1*; TROY NFkB inh: -36.8; CF NFkB block: 99.8*; TWEAK Fn14 block: 58.1*; KKLEB cytotox: -76.3*; HIF-2a block: 36.1

Results for Nc1ccc(CC(N)c2csc(Nc3nncc4ccccc34)n2)cc1 (stereo not given) ?
Peg3 promoter: 9.1; TROY NFkB inh: -4.5; CF NFkB block: 5.3; TWEAK Fn14 block: 17.5; KKLEB cytotox: -3.0; HIF-2a block: -6.0

Results for CC(C)(C)N1C(=O)c2ccc(C(=O)Nc3ccc(-c4nc5ccccc5[nH]4)cc3)cc2C1=O ?
Peg3 promoter: 82.2*; TROY NFkB inh: -7.7; CF NFkB block: -1.6; TWEAK Fn14 block: -41.4; KKLEB cytotox: 1.9; HIF-2a block: -8.1
